Among the data in paper PMC7862700, “An all-to-all approach to the identification of sequence-specific readers for epigenetic DNA modifications on cytosine” are binding signal values, retold here.

Holding throughout (test): DAPPL (digital affinity profiling via proximity ligation, sequencing); 10 mM Tris-HCl pH 7.5, 50 mM NaCl, 1 mM DTT, 4% glycerol, room temperature, 30 min; GST-TFs on glutathione beads, 16-mer random dsDNA library, 0.1% formaldehyde crosslink after washing; high values mean tight binding
The target in one experiment is T1, FLI1 (Homo sapiens, UniProt Q01543 1-452).
T1 sequence: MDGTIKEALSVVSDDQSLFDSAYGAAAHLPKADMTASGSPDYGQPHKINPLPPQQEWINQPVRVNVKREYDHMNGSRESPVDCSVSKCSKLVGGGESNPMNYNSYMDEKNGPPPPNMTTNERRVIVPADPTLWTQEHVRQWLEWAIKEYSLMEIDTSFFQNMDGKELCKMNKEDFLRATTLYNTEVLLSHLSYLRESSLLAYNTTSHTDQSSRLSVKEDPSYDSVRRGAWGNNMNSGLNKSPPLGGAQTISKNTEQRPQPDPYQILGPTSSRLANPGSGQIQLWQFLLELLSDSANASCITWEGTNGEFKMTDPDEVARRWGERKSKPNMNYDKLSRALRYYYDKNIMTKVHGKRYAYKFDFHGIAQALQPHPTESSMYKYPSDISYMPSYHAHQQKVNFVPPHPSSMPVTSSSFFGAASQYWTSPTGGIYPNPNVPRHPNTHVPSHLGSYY
The conditions noted are these: protein: recombinant; tags: N-terminal GST; dsDNA, one strand shown. Summed up:
(§1)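 Each value of binding signal is a hexamer's read frequency for a factor divided by the same hexamer's frequency in the tag-only sample. Barcoded, bead-captured GST fusions of human transcription factors made in yeast were pooled with that sample and incubated with 200 nmole of a random double-stranded 16-mer DNA library in Tris/NaCl/DTT/glycerol buffer at room temperature for 30 min. Washing, 0.1% formaldehyde crosslinking, proximity ligation, PCR and Illumina NextSeq500 sequencing followed.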

In another experiment the target is T2, ELK1 (Homo sapiens, UniProt P19419 1-428).
T2 sequence: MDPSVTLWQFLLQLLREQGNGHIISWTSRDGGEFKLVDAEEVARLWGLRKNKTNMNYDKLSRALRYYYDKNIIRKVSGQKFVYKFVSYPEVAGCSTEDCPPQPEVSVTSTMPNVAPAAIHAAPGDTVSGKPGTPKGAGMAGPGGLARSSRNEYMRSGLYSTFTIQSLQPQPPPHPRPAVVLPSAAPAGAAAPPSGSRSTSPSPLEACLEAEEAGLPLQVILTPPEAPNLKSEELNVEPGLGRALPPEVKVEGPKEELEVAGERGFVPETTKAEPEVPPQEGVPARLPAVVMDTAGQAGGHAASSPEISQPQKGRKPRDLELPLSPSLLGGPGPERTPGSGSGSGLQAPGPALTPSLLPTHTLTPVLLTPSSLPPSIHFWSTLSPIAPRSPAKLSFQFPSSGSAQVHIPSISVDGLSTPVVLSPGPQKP
Particulars: protein: recombinant; tags: N-terminal GST; dsDNA, one strand shown. An outline of the steps: as §1

In another experiment the target is T3, GABPA (Homo sapiens, UniProt Q06546 1-454).
T3 sequence: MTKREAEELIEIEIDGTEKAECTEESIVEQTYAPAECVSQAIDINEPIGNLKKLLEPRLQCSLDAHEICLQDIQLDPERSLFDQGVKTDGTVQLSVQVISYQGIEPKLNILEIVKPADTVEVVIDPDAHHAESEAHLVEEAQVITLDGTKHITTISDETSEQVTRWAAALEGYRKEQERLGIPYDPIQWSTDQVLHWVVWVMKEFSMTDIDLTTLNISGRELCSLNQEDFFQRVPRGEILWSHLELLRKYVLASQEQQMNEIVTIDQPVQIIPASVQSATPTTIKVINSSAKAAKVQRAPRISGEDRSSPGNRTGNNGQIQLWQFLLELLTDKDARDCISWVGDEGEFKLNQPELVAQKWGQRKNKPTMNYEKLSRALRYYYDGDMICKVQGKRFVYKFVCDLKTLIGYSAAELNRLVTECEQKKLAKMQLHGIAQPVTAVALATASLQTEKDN
The conditions noted are these: protein: recombinant; tags: N-terminal GST; dsDNA, one strand shown. An outline of the steps:
as §1

In another experiment the target is T4, ERG (Homo sapiens, UniProt P11308 1-479).
T4 sequence: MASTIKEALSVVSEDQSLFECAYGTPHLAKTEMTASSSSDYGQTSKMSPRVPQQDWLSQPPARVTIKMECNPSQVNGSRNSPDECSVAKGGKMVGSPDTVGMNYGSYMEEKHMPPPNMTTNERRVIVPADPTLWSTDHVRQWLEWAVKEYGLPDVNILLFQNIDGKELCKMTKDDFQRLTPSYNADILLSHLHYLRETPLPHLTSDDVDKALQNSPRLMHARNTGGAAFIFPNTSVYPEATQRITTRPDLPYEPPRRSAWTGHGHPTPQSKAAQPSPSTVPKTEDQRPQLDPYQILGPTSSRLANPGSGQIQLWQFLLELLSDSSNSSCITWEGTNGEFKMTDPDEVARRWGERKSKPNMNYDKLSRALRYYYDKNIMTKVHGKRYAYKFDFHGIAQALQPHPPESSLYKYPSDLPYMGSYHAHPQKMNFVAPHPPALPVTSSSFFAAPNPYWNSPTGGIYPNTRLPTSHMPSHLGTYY
Particulars: protein: recombinant; tags: N-terminal GST; dsDNA, one strand shown. An outline of the steps: as §1

In a further experiment the target is ELF1 (Homo sapiens, UniProt P32519 1-619). The conditions noted are these: protein: recombinant; tags: N-terminal GST; dsDNA, one strand shown. An outline of the steps:
as §1

In the next experiment the target is T5, EHF (Homo sapiens, UniProt Q9NZC4 1-300).
T5 sequence: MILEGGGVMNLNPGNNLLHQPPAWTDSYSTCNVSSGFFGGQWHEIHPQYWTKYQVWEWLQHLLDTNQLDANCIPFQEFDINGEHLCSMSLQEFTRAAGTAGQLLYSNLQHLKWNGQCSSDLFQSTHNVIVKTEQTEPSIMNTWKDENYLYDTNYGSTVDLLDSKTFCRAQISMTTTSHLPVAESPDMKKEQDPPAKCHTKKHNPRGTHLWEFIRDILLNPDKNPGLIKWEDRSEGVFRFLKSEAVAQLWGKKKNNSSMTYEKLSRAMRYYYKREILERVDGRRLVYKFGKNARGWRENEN
Particulars: protein: recombinant; tags: N-terminal GST; dsDNA, one strand shown. An outline of the steps: as §1

The next experiment deals with SPI1 (Homo sapiens, UniProt P17947 1-270). Particulars: protein: recombinant; tags: N-terminal GST; dsDNA, one strand shown. An outline of the steps:
as §1

Another experiment concerns the target SPIB (Homo sapiens, UniProt Q01892 1-262). The conditions noted are these: protein: recombinant; tags: N-terminal GST; dsDNA, one strand shown. An outline of the steps:
as §1

For a further experiment, the target named is T6, ELK3 (Homo sapiens, UniProt P41970 1-407).
T6 sequence: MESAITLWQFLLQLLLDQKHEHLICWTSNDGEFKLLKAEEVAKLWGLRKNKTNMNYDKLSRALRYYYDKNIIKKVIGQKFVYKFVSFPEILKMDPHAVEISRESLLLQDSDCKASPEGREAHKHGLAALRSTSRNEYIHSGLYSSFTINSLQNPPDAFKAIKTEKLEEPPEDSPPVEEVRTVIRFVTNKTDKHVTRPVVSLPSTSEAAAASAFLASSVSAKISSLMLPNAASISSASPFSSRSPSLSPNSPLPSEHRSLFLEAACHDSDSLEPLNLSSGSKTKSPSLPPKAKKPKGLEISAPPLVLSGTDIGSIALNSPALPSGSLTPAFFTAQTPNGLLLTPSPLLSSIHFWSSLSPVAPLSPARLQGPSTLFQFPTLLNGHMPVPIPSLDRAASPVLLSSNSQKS
Particulars: protein: recombinant; tags: N-terminal GST; dsDNA, one strand shown. Summed up: as §1

In another experiment the target is T7, FEV (Homo sapiens, UniProt Q99581 1-238).
T7 sequence: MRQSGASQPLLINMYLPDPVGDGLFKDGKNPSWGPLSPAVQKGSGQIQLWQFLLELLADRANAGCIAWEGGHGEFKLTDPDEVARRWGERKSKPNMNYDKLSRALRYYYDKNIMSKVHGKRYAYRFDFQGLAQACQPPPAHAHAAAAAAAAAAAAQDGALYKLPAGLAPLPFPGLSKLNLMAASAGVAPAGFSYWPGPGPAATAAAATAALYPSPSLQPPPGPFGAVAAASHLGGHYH
The conditions noted are these: protein: recombinant; tags: N-terminal GST; dsDNA, one strand shown. Summed up: as §1

The target of the next experiment is ETV5 (Homo sapiens, UniProt P41161 1-510). The conditions noted are these: protein: recombinant; tags: N-terminal GST; dsDNA, one strand shown. An outline of the steps: as §1
Sequence of ETV5 (P41161 whole entry): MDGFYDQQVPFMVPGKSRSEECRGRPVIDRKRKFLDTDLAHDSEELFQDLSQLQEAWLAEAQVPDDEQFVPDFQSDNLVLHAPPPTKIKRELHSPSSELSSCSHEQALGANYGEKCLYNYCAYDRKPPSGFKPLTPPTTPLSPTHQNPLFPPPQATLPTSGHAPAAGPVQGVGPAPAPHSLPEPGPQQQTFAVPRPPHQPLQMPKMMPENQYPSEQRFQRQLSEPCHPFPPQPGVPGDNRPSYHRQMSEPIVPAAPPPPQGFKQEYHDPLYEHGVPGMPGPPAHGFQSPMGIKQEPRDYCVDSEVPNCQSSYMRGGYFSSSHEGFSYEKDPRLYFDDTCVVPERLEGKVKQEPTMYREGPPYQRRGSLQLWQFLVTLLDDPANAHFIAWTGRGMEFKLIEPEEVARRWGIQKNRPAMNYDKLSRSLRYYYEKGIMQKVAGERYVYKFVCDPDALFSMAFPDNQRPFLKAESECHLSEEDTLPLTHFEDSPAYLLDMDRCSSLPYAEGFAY
A further experiment addresses HSF1 (Homo sapiens, UniProt Q00613 1-529). Particulars: protein: recombinant; tags: N-terminal GST; chain copies: 3; dsDNA, one strand shown. Summed up:
as §1

A further experiment deals with ELF4 (Homo sapiens, UniProt Q99607 1-663). The conditions noted are these: protein: recombinant; tags: N-terminal GST; dsDNA, one strand shown. Summed up:
as §1

A further experiment has as its target T8, ELK4 (Homo sapiens, UniProt P28324-2 1-405).
T8 sequence: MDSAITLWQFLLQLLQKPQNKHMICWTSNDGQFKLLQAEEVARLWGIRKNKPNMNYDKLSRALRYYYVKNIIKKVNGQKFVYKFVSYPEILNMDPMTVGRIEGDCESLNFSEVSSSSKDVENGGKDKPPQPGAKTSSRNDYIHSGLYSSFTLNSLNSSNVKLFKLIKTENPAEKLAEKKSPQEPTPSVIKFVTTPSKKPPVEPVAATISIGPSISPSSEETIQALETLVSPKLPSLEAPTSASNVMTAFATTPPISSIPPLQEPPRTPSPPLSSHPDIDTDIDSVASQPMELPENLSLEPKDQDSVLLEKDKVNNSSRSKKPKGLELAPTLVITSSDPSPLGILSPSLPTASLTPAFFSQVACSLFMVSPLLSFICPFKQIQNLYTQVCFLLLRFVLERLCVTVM
The conditions noted are these: protein: recombinant; tags: N-terminal GST; dsDNA, one strand shown. An outline of the steps:
as §1

In the next experiment the target is T9, ETV2 (Homo sapiens, UniProt O00321 1-342).
T9 sequence: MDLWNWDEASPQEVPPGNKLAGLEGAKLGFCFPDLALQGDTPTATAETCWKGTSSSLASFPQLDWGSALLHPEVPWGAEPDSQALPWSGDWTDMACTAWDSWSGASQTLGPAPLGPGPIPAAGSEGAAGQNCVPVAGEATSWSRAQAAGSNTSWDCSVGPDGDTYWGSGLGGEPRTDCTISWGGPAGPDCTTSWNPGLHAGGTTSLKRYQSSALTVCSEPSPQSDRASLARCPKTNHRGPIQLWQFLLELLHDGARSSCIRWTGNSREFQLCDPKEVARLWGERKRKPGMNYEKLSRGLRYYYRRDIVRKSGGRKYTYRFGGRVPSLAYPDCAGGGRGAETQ
The conditions noted are these: protein: recombinant; tags: N-terminal GST; dsDNA, one strand shown. Summed up:
as §1

A further experiment deals with T10, ELF3 (Homo sapiens, UniProt P78545 1-371).
T10 sequence: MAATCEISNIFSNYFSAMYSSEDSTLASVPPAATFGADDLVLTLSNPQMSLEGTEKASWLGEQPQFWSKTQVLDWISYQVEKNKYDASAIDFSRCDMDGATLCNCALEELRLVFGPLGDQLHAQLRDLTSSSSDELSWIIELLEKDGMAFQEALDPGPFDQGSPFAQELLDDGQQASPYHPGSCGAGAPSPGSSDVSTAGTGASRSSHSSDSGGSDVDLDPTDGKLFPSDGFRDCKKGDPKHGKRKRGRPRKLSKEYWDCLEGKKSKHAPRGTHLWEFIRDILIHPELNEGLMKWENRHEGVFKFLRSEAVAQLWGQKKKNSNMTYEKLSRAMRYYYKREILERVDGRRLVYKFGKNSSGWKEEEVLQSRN
The conditions noted are these: protein: recombinant; tags: N-terminal GST; dsDNA, one strand shown. An outline of the steps: as §1

The next experiment deals with CRX (Homo sapiens, UniProt O43186 1-299). The conditions noted are these: protein: recombinant; tags: N-terminal GST; dsDNA, one strand shown. Summed up:
as §1

The next experiment addresses ETV1 (Homo sapiens, UniProt P50549 1-477). Particulars: protein: recombinant; tags: N-terminal GST; dsDNA, one strand shown. Summed up: as §1

Sequence of HSF1 (Q00613 whole entry): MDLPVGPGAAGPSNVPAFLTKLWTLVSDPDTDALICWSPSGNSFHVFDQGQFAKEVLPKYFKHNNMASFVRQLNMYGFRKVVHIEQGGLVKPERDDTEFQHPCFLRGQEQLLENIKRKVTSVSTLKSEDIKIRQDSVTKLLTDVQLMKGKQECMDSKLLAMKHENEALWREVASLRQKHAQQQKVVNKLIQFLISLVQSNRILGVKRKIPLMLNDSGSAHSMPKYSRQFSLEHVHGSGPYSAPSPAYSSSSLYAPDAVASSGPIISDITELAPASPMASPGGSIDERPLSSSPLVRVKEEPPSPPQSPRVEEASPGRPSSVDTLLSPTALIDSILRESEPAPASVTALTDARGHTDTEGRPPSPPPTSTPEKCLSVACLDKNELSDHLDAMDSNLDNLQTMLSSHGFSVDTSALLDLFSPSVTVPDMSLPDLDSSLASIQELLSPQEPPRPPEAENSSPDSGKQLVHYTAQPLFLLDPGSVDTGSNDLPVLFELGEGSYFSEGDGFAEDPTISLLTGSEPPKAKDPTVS
Sequence of CRX (O43186 whole entry): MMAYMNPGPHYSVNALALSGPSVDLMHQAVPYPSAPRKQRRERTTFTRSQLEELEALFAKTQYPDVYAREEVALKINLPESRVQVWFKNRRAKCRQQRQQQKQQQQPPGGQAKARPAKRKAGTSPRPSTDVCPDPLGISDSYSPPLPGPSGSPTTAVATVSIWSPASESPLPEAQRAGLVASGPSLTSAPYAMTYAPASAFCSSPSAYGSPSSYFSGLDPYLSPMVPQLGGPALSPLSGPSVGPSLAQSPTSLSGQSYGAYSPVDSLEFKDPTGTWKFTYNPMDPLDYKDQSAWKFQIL
Sequence of ETV1 (P50549 whole entry): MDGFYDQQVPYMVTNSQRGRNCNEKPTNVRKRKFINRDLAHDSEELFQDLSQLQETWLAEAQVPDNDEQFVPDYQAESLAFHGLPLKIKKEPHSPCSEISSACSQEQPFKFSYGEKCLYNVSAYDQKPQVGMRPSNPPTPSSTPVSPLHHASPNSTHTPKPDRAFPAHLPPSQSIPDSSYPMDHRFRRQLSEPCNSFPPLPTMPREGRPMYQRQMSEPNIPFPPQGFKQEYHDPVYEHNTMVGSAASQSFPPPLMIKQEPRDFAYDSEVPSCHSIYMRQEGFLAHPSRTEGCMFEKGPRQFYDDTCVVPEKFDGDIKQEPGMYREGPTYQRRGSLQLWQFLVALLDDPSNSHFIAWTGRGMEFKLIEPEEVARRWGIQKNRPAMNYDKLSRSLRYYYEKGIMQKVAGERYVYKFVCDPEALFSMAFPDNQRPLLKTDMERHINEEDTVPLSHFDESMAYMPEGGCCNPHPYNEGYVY
Sequence of ELF1 (P32519 whole entry): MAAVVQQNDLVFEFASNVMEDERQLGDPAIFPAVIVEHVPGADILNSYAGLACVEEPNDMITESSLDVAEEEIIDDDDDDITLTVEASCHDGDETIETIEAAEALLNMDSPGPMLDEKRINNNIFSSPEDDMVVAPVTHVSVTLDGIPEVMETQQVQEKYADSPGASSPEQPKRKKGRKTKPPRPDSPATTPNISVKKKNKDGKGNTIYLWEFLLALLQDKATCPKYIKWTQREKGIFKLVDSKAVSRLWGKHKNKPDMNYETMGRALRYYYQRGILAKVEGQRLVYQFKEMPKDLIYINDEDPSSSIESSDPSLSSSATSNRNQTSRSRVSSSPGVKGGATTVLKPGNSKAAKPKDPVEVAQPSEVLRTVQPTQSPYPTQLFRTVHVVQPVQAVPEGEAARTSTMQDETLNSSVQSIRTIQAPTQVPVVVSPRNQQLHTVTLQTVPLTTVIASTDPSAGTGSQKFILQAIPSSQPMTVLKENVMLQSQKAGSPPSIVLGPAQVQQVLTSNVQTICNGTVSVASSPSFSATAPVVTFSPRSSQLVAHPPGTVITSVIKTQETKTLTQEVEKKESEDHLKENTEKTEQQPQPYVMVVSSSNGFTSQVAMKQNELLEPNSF
Sequence of ELF4 (Q99607 whole entry): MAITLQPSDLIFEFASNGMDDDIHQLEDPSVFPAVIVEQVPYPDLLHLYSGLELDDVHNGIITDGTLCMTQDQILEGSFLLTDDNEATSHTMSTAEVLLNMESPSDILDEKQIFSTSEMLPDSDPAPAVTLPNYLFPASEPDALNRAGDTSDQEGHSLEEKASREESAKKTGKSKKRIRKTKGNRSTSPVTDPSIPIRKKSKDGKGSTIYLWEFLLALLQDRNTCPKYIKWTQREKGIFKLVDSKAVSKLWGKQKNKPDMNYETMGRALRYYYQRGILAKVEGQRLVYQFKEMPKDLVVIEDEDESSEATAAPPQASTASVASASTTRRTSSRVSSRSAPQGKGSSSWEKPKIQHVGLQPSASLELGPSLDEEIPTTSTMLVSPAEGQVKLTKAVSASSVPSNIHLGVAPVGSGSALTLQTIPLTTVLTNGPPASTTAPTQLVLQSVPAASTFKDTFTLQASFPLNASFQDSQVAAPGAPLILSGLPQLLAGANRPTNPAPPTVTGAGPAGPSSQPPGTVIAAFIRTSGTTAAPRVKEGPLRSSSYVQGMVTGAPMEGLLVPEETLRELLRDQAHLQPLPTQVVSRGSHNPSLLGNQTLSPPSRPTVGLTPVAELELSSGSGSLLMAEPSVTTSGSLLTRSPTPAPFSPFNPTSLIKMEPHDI
Sequence of SPIB (Q01892 whole entry): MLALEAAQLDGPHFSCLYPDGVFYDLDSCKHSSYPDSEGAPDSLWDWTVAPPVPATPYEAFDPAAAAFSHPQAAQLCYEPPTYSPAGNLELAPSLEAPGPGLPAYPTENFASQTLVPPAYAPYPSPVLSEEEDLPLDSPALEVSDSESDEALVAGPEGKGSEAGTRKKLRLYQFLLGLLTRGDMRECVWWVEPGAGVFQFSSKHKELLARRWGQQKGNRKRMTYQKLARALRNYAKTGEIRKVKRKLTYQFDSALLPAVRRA

In the case of TTCATA, the binding signal in the experiment with FLI1 is 1.17 fold enrichment (6-mer frequency, TF over GST control); with ELK1, 1.16 fold enrichment (6-mer frequency, TF over GST control); with GABPA it was 1.18 fold enrichment (6-mer frequency, TF over GST control); with ERG it was 1.11 fold enrichment (6-mer frequency, TF over GST control); with ELF1, 1.19 fold enrichment (6-mer frequency, TF over GST control); with EHF, 1.18 fold enrichment (6-mer frequency, TF over GST control). Moreover, the binding signal in the experiment with SPI1 was 1.18 fold enrichment (6-mer frequency, TF over GST control); in the experiment with SPIB, 1.23 fold enrichment (6-mer frequency, TF over GST control); with ELK3 it was 1.16 fold enrichment (6-mer frequency, TF over GST control); with FEV, 1.12 fold enrichment (6-mer frequency, TF over GST control); with ETV5, 1.1 fold enrichment (6-mer frequency, TF over GST control); with HSF1, 1.05 fold enrichment (6-mer frequency, TF over GST control). In addition, the binding signal in the experiment with ELF4 is 1.19 fold enrichment (6-mer frequency, TF over GST control); with ELK4 it was 1.2 fold enrichment (6-mer frequency, TF over GST control); with ETV2 it was 1.06 fold enrichment (6-mer frequency, TF over GST control); with ELF3, 1.24 fold enrichment (6-mer frequency, TF over GST control); with CRX, 1.2 fold enrichment (6-mer frequency, TF over GST control); with ETV1, 1.24 fold enrichment (6-mer frequency, TF over GST control).
